Screening data (PubChem)
ELG1 genotoxic – qHTS screen for small molecules that induce genotoxicity in human embryonic kidney (HEK293T) cells expressing luciferase-tagged ELG1. Potency, µM (series often up to 46 µM), for the others: top-dose activity change, positive = activation, usual class: activators. HEK293T ELG1-luciferase reporter, luminescence, 16 h. actives 1.3% (n = 330,000); further: % of control where 0% means no effect; nearly all actives have a fitted effect of over 60% in size
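ELG1-luciferase HEK293T cells, 2,000/well; compound pinned in; 16 hr, 37 °C, 5% CO2; ONE-Glo, 30 min RT; luminescence on CCD imager.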
Rab9 promoter act – qHTS Assay for Rab9 Promoter Activators | Potency, µM (series often up to 9.22 µM), without a hit: top-dose activation, negative = inhibition, usual class: activators | Huh7 Rab9 promoter-luciferase reporter, luminescence, 24 h | AID 485297, 2010 | actives 2.8% (n = 320,000); further: % of control where 0% means no effect; nearly all actives have a fitted effect of over 60% in size
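Cells were plated at 1500 per well in reduced-serum medium with 10% FBS and left 2 h. Compound in DMSO was then added for 24 h at 37 °C. Reporter signal was read by luminescence after 10 min with luciferase detection reagent.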
FLuc counter – qHTS profiling assay for firefly luciferase inhibitor/activator using purifed enzyme and Km concentrations of substrates (counterscreen for miR-21 project). Luciferin 4-monooxygenase (Photinus pyralis), P08659. purified FLuc, Km substrates, luminescence inhibition. Potency, µM (series often up to 57.5 µM), without a hit: top-dose activity change, negative = inhibition, actives largely listed as inhibitors. actives 6.9% (n = 360,000);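 further: plate controls were vehicle for no effect and reference inhibitor for full effect; nearly all actives have a fitted effect of over 55% in size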
Target sequence (P08659 whole entry, looked up): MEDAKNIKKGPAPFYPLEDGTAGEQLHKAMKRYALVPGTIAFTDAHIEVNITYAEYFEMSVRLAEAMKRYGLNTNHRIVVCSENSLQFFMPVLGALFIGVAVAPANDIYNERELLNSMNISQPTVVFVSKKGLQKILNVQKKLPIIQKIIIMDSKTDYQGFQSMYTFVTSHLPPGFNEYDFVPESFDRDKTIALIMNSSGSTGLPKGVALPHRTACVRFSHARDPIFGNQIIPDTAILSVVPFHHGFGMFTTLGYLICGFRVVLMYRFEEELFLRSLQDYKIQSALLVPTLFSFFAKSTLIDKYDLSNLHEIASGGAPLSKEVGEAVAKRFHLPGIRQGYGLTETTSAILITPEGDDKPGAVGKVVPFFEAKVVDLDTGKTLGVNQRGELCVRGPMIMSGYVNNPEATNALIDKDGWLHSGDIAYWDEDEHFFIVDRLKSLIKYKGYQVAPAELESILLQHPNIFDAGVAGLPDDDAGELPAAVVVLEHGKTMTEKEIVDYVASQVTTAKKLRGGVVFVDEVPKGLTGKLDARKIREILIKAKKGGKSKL
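Biochemical qHTS of compounds, final roughly 60 µM downward over six points, against 10 nM purified firefly luciferase using Km concentrations of substrates (10 uM D-luciferin, 10 uM ATP) in Tris acetate pH 7.5 buffer; luminescence output.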
NPC1 promoter act – qHTS Assay for NPC1 Promoter Activators | Potency, µM (titrated, usually from 9.22 µM), without a hit: at the top dose activation, most hits filed as activators | Huh7 NPC1 promoter luciferase reporter, 24 h | actives 2.4% (n = 320,000); further: % of control where 0% means no effect; nearly all actives have a fitted effect of over 60% in size
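Luminescence from an NPC1 promoter-driven luciferase reporter in stably transfected Huh7 cells was measured after 24 h compound treatment at 37 °C, followed by 10 min ambient incubation with luciferase detection reagent.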
ELG1 repair inh – qHTS screen for small molecules that inhibit ELG1-dependent DNA repair in human embryonic kidney (HEK293T) cells expressing luciferase-tagged ELG1; Potency, µM (doses to about 46.1 µM), for inactives: at the top dose activity change, negative = inhibition, most hits filed as inhibitors; actives 2.3% (n = 330,000); HEK293T ELG1-luciferase reporter, luminescence, 16 h; DNA damage induced by 5-fluorouridine; further: on the % scale 0 is the no-effect control and ±100 the full control effect; nearly all actives have a fitted effect of over 55% in size
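5-Fluorouridine DNA damage + compound/DMSO, 2,000 cells/well, 16 h, 37 °C/5% CO2. ONE-Glo, 30 min RT, luminescence. Readout = decrease in reporter signal.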
SMN2 splice enh – qHTS Assay for Enhancers of SMN2 Splice Variant Expression; actives 2.8% (n = 210,000); HEK293 SMN2-luciferase splicing reporter, luminescence, 30-36 h; Potency, µM (series often up to 46.1 µM), for the others: at the top dose activity change, positive = activation, most hits filed as activators; further: % of control where 0% means no effect; nearly all actives have a fitted effect of over 55% in size
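HEK293 cells carry an SMN2 […]–luciferase reporter in which exon 7 inclusion puts luciferase in frame. Cells were plated 10-12 h before compound addition, then incubated 30-36 h at 37C. ONE-Glo luminescence was read; sodium butyrate at 4.5 mM final served as control.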
* hit, by the source's call; u = inconclusive; x = no result given; [ ] = dose if it differs, or a comment. Rows were chosen to be rich in hits. Some 9.3% of all compounds tested hit in one or more screens of this group. The call rests on the fitted dose curve; in most records, active means well fitted curve in the direction sought with a large enough effect; inconclusive means small, poorly fitted or top-dose-only effect, or another doubt; inactive means no such curve, though single readings can be large; an effect the other way counts as inactive or inconclusive. Potency means the concentration at half of the fitted maximal effect.

SMILES	ELG1 genotoxic	Rab9 promoter act	FLuc counter	NPC1 promoter act	ELG1 repair inh	SMN2 splice enh
O=C(NCc1ccc(-c2nc3ccccc3s2)cc1)c1ccco1	14%	u	6µM*	u	u	14%
NC(=O)c1ccccc1-c1noc(-c2ccccc2F)n1	x	u	17µM*	u	x	x
CC(=O)Nc1cccc(N(C)S(C)(=O)=O)c1	0%	-4%	-3%	-1%	8%	8%
Clc1ccc(-c2cn3cccnc3n2)cc1	16µM*	u	11µM*	27%	u	-5%
O=C(CSc1nc2c([nH]c3ccccc32)c(=O)n1-c1ccccc1)c1ccc(Cl)cc1	x	x	-1%	x	x	x
CCN(CC(=O)Nc1ccccc1C(F)(F)F)C(=O)CSCc1ccc(C)cc1	-25%	2%	-2%	-2%	-22%	x
CC(=O)Nc1ccc(Oc2ccc(-c3noc(C)n3)cc2)cc1	x	x	-9%	x	x	5%
O=C(Nc1ncc(Cc2ccc(Cl)cc2)s1)c1ccc2c(c1)CC(c1ccccc1)OC2=O (stereo unspecified)	x	x	0%	x	x	-6%
CC1(C)Cc2c(c(N3CCOCC3)nc3sc(C(=O)Nc4ccc(Cl)cc4)c(N)c23)CO1	1%	-6%	-10%	-13%	0.92µM*	4%
CCOC(=O)Cc1csc(NC(=O)Cc2ccc(Br)cc2)n1	-9%	-5%	u	-5%	u	x
CC(Nc1cccc2ccccc12)C(=O)N/N=C/c1ccc([N+](=O)[O-])cc1 (stereo unspecified)	-1%	10%	0%	1%	-21%	-20%
COc1ccc2nc(-c3ccccc3)[nH]c2c1	1.3µM*	1.6µM*	2.1µM*	2.8µM*	u	6.3µM*
O=C(Nc1nnc(SCc2ccccn2)s1)C1CC(=O)N(c2ccccc2)C1 (stereo unspecified)	3%	2%	1%	-4%	5%	u
CCN(Cc1ccccc1)C(=O)C1CCN(c2ncnc3c2nc2n3CCCCC2)CC1	-9%	0%	3%	1%	u	x
NC(=S)N/N=C/c1coc2ccc(Cl)cc2c1=O	-9%	-5%	1%	-1%	-17%	-16%
COc1ccc(OC)c(NC(=O)Nc2ccc(Cl)cc2)c1	-2%	7%	19µM*	1%	-5%	-5%
CN(C)c1ccc(NC(=O)c2sc(SCC(=O)Nc3ccc(Br)cc3)nc2N)cc1	9%	14%	-17%	-3%	6%	-18%
Cc1ccc(OCC(=O)N2CCc3ccccc32)cc1	16µM*	3.5µM*	2.7µM*	2.8µM*	u	14µM*
O=C(CCCC(=O)OCC(=O)c1cccs1)Nc1ccc(F)cc1	0%	-2%	-12%	-2%	-6%	8%
CCCc1cc(C(=O)Nc2cc(C)on2)no1	u	-5%	21µM*	2%	u	5%
O=C(NC(=S)NCc1ccc(-c2nc3ccccc3s2)cc1)c1ccco1	16µM*	4µM*	2.7µM*	3.2µM*	u	x
Cc1c(NC(=O)c2ccc(Cl)nc2)cccc1-c1nc2cccnc2s1	-10%	-3%	13µM*	3%	u	x
Nc1ccccc1SCC(=O)Nc1ccc2c(c1)OCCO2	u	3.2µM*	19µM*	2.2µM*	u	x
CC(C)(C)c1ccc(OCC(O)CSc2ncn[nH]2)cc1 (stereo unspecified)	u	u	2.1µM*	u	u	u
CCSc1ncnc2c1sc1nc3c(cc12)COC(C)(C)C3	u	2.8µM*	2.7µM*	3.5µM*	u	13µM*
SMILES	ELG1 genotoxic	Rab9 promoter act	FLuc counter	NPC1 promoter act	ELG1 repair inh	SMN2 splice enh
CCOc1ccc(CN2C(=O)c3ccccc3C2C(=O)NCCc2ccc(OC)c(OC)c2)cc1 (stereo unspecified)	x	x	5%	x	x	x
COc1nc(-c2ccccc2)ccc1-c1noc(-c2ccccc2F)n1	u	u	5.4µM*	u	u	29%
Cc1cc(C)cc(N(CC(=O)NCc2ccccc2Cl)S(=O)(=O)c2c(C)noc2C)c1	x	x	4%	x	x	-4%
CSCC[C@H](NS(=O)(=O)c1ccc(C)cc1)C(=O)N1CCC(C(=O)N[C@@H](Cc2ccc(O)cc2)C(=O)O)CC1	0%	0%	1%	-4%	-12%	x
O=C(CNCc1ccccn1)Nc1ccc([N+](=O)[O-])cc1C(=O)Nc1ccccc1F	-7%	-1%	2%	-2%	23µM*	x
COc1cc2cc(CN(CCc3ccccc3C)C(=S)NCCCN(C)C)c(=O)[nH]c2cc1OC	0%	-1%	0%	-3%	-23%	-1%
COCc1cc(=O)n2[nH]c(-c3ccco3)cc2n1	3%	0%	-14%	-6%	-2%	x
Cc1cccc(NCc2ccc(N(C)C)cc2)n1	18µM*	u	11µM*	u	u	x
CCCc1ccc(-c2ccc(C(=O)O)cc2)nc1	u	0.4µM*	1.5µM*	u	u	2.5µM*
COc1ccc(OC2C(=O)N(CCc3ccc(OC)c(OC)c3)C2c2ccc3c(c2)OCO3)cc1 (stereo unspecified)	-6%	0%	0%	0%	18µM*	-37%
CCC(=O)Nc1nnc(S(=O)(=O)N(C)c2ccccc2)s1	1%	2%	0%	-3%	-2%	x
Cc1ccc(OCC(=O)Nc2cccc(-c3nc4ccccc4o3)c2C)cc1C	x	x	-1%	x	x	0%
CSc1ncc(Cl)c(C(=O)Nc2sc3c(c2C(=O)NCc2ccco2)CCCC3)n1	-2%	2%	1%	-9%	12%	1%
COc1cc(Cl)ccc1OCc1cc(C(=O)N[C@H]2CCCCNC2=O)no1	14%	u	3.4µM*	u	u	x
CN(C)c1ccc(/C=C(\C#N)c2ccccn2)cc1	u	0.4µM*	0.24µM*	0.45µM*	u	x
CCOc1ccc(NC(=O)c2csc3c2CCCC3)cc1	u	3.5µM*	2.7µM*	2.2µM*	u	11µM*
CCOc1cccc2sc(NN)nc12	7%	-3%	u	-2%	-8%	-18%
CC(C)(C)OC(=O)NCc1ccc(CNC(=O)c2[nH]cnc2C(=O)NCC(=O)OCc2ccccc2)cc1	-1%	-1%	7%	3%	8.2µM*	x
CN(C1CCCCC1)C(CNS(=O)(=O)c1ccccc1)c1ccccc1 (stereo unspecified)	-3%[9.26 µM]	3%	0%	-1%	0%	x
